Results taken from PubChem BioAssay AID1159580 (chemical genetic matrix, 2015).
The whole screen tested about 5,500 compounds, of which about 2,000 (36%) were called active. About 18% were inconclusive and are not listed. No stated cut-off is given here; in the data, active means normalized growth mostly below about 0.91 (no sharp cut-off); inconclusive means no clear call, values can overlap the other calls; inactive means mostly above about 0.92. The list shows a part of the results.

Assay: chemical genetic growth profiling, strain panel (AID 1159580);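 further: tested at 20 µM; growth read once vehicle control cultures reached saturation at 30 °C; 1 = growth at the plate median or of vehicle wells; lower values mean less growth of the strain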
Conditions: S. cerevisiae deletion strains, growth OD
[1] = locus YHR030C, strain SLT2, hits give low values
[2] = locus YJL095W, strain BCK1, hits give low values

Measured: normalized growth

O=C(O)CS
inactive: [1] 1.05 | locus YHR079C, strain IRE1, hits give low values 1.02 | [2] 1.04 | locus YJR066W, strain TOR1, hits give low values 0.941 | locus YLR113W, strain HOG1, hits give low values 1.07 | locus YNL183C, strain NPR1, hits give low values 1.02 | locus YOR231W, strain MKK1, hits give low values 1.08 | locus YPL256C, strain CLN2, hits give low values 1.05

O=C(O)CCC(=O)C(=O)O
inactive: locus YAL013W, strain DEP1, hits give low values 1.01 | locus YBR021W, strain FUR4, hits give low values 1.01 | locus YBR229C, strain ROT2, hits give low values 1.01 | locus YCL029C, strain bik1, hits give low values 1.03 | locus YDL035C, strain GPR1, hits give low values 1.03 | locus YDL074C, strain BRE1, hits give low values 1.05 | locus YDL101C, strain DUN1, hits give low values 1.02 | locus YDL185W, strain tfp1, hits give low values 1.03 | locus YDL192W, strain arf1, hits give low values 1.05 | locus YDR101C, strain arx1, hits give low values 1.05 | locus YDR162C, strain NBP2, hits give low values 1.02 | locus YDR318W, strain mcm21, hits give low values 1.01 | locus YDR388W, hits give low values 1.02 | locus YDR502C, strain sam2, hits give low values 1.03 | locus YEL061C, strain CIN8, hits give low values 1.01 | locus YER110C, hits give low values 1.03 | locus YER155C, strain BEM2, hits give low values 1 | locus YER167W, strain BCK2, hits give low values 1.01 | locus YGL078C, strain dbp3, hits give low values 1.02 | locus YGL086W, strain mad1, hits give low values 1 | locus YGL248W, strain PDE1, hits give low values 1.01 | locus YGR135W, strain pre9, hits give low values 0.987 | locus YGR229C, strain SMI1, hits give low values 1.03 | locus YGR252W, strain gcn5, hits give low values 0.942 | [1] 1.01 | locus YHR079C, strain IRE1 (second series), hits give low values 1.03 | locus YHR094C, strain hxt1, hits give low values 1.01 | locus YHR129C, strain ARP1, hits give low values 1.02 | locus YHR200W, strain rpn10, hits give low values 1 | locus YIL066C, strain RNR3, hits give low values 1.01 | locus YIL073C, strain SPO22, hits give low values 1.07 | locus YIL125W, strain kgd1, hits give low values 1.02 | locus YIR030C, strain dcg1, hits give low values 1.03 | [2] 1.02 | locus YJL134W, strain LCB3, hits give low values 1 | locus YJL168C, strain set2, hits give low values 1.01 | locus YJL187C, strain SWE1 (second series), hits give low values 1.02 | locus YJR043C, strain POL32, hits give low values 1.01 | locus YJR075W, strain HOC1, hits give low values 1 | locus YKL009W, strain mrt4, hits give low values 1.05 | locus YKL068W, hits give low values 1.01 | locus YKL085W, strain MDH1 (second series), hits give low values 1.01 | locus YKL085W, strain MDH1, hits give low values 1.01 | locus YKL190W, strain CNB1, hits give low values 1.01 | locus YKR001C, strain vps1, hits give low values 1.05 | locus YLR039C, strain RIC1, hits give low values 1.05 | locus YLR058C, strain SHM2, hits give low values 1.01 | locus YLR102C, strain apc9, hits give low values 1.01 | locus YLR262C, strain YPT6, hits give low values 1.05 | locus YLR268W, strain sec22, hits give low values 1.03 | locus YLR330W, strain CHS5, hits give low values 1.01 | locus YLR342W, strain FKS1 (second series), hits give low values 1.01 | locus YLR371W, strain rom2, hits give low values 1.01 | locus YLR418C, strain cdc73, hits give low values 1.02 | locus YML016C, strain PPZ1, hits give low values 1.01 | locus YML032C, strain rad52, hits give low values 0.995 | locus YML124C, strain tub3, hits give low values 1.02 | locus YMR078C, strain ctf18, hits give low values 1.03 | locus YMR223W, strain ubp8, hits give low values 1 | locus YMR307W, strain GAS1, hits give low values 1.05 | locus YNL067W, strain RPL9B, hits give low values 1.01 | locus YNL128W, strain TEP1, hits give low values 1.04 | locus YNL233W, strain BNI4, hits give low values 1.01 | locus YNL250W, strain rad50, hits give low values 1.03 | locus YNL271C, strain bni1, hits give low values 1.04 | locus YNL298W, strain CLA4, hits give low values 1.01 | locus YNL307C, strain MCK1, hits give low values 1.04 | locus YNR052C, strain pop2, hits give low values 1.02 | locus YOL012C, strain htz1 0.918 | locus YOL147C, strain pex11, hits give low values 1.02 | locus YOR061W, strain CKA2, hits give low values 1.01 | locus YOR069W, strain VPS5, hits give low values 1 | locus YOR136W, strain idh2, hits give low values 1.02 | locus YOR144C, strain elg1, hits give low values 1.02 | locus YOR184W, strain ser1, hits give low values 1.02 | locus YOR316C, strain cot1, hits give low values 1.02 | locus YPR119W, strain clb2, hits give low values 1.02 | locus YPR141C, strain kar3, hits give low values 1.02 | locus YPR163C, strain tif3, hits give low values 1.03 | locus YPR167C, strain met16, hits give low values 1.05 | strain wtn01, hits give low values 1.02
